Measurements taken from PubChem BioAssay (EPA / NIEHS).
Records with an inconclusive call do not appear. Activity calls are given as the source filed them. Rule for the calls, unless noted: active = hit-call score of the fitted dose curve at least 0.9, where 1 is the maximum; inactive = score below 0.9.

How the values were obtained:
[1] = read-out: E-selectin (Homo sapiens) (UniProt P16581); assay: BSK_SAg_Eselectin: BioMAP Diversity Plus: SAg Assay for Eselectin Biomarker Activity (AID 2283091); settings: primary human HUVEC with PBMC; actives raise or lower the signal
Method in brief: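 E-selectin ELISA readout at 24 h post-dosing in human umbilical vein endothelial cell/PBMC co-culture; gain or loss of signal fitted relative to DMSO baseline.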

[2] = read-out: Monokine induced gamma interferon (MIG), CXCL9 (gene 4283); assay: BSK_SAg_MIG: BioMAP Diversity Plus: SAg Assay for Monokine induced gamma interferon (MIG) Biomarker Activity (AID 2283092); settings: primary human HUVEC with PBMC; actives raise or lower the signal
Method in brief: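 HUVEC plus human PBMC co-culture, chemicals dosed and MIG (CXCL9) quantified by ELISA at 24 h. Bidirectional curve fitting against DMSO as negative control and baseline, so both gain and loss of signal count as activity.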

[3] = BSK_SAg_PBMCCytotoxicity: PBMC Cytotoxicity Assessment in the BioMAP Diversity Plus: SAg Assay (AID 2283093); settings: primary human HUVEC with PBMC;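 note: PBMC viability measured as Alamar Blue reduction fluorescence at 546/580 nm; fitted both ways against DMSO so a hit may be loss or gain of signal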;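 for AC50: PBMC superantigen activated with SEB plus TSST-1 one hour after compound addition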
Method in brief: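 Human umbilical vein endothelial cells co-cultured with PBMC; PBMC (75,000/well) pre-treated with compound 1 h, then activated with SEB and TSST-1 (20 ng/mL final each) for 90 h. Alamar Blue added 6 h, fluorescence 546/580 nm; bidirectional fit versus DMSO.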

[4] = read-out: Interleukin-8 (IL8), CXCL8 (gene 3576); assay: BSK_SAg_IL8: BioMAP Diversity Plus: SAg Assay for Interleukin-8 (IL8) Biomarker Activity (AID 2283094); settings: primary human HUVEC with PBMC; actives raise or lower the signal
Method in brief: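 ELISA read-out of IL-8 in a primary human vascular co-culture (umbilical vein endothelium plus PBMC), taken 24 h after compound addition. Values derive from bidirectional fits against DMSO negative controls.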

[5] = BSK_SAg_Proliferation: Cell Proliferation Assessment in the BioMAP Diversity Plus: SAg Assay (AID 2283095); settings: primary human HUVEC with PBMC;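 note: relative cell number as total protein by SRB absorbance in sub-confluent culture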
Method in brief: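 Cells (endothelium plus PBMC, human primary) were dosed with chemical, cultured 96 h, fixed in 10% TCA and stained with 0.1% SRB. Absorbance at 560 nm gave relative protein, fitted bidirectionally relative to DMSO.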

[6] = BSK_SAg_SRB: Viability Assessment in the BioMAP Diversity Plus: SAg Assay (AID 2283096); settings: primary human HUVEC with PBMC;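 note: cells read one day after compound addition; hits may be either gain or loss of signal compared with DMSO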
Method in brief: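 Endothelial/PBMC primary human co-culture; compound 24 h; fix 10% TCA, stain 0.1% SRB, A560; protein content as cytotoxicity proxy; bidirectional curve fit, DMSO = baseline.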

[7] = target: human CYP2B6, CYP2B6 (gene 1555) (UniProt P20813); assay: NVS_ADME_hCYP2B6: NovaScreen (NVS) CYP450-related Enzyme Activity (ADME) Assay for human CYP2B6 (AID 2283101; active = hit-call score of the fitted dose curve at least 0.9, where 1 is the maximum)
Method in brief: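 Recombinant human CYP2B6 with fluorogenic substrate, read by fluorescence intensity 1 h after dosing. Primary screen in duplicate at 10 uM, actives followed in concentration series; signal loss relative to acetonitrile control.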

[8] = target: human CYP1A2, CYP1A2 (gene 1544) (UniProt P05177); assay: NVS_ADME_hCYP1A2: NovaScreen (NVS) CYP450-related Enzyme Activity (ADME) Assay for human CYP1A2 (AID 2283102; active = hit-call score of the fitted dose curve at least 0.9, where 1 is the maximum;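 note: potency for inhibition since loss of fluorescence marks reduced CYP1A2 activity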)
Method in brief: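 Fluorescence-intensity enzyme activity read-out, taken 0.5 h post-dosing, using insect-cell-derived recombinant CYP1A2 and specific fluorescent substrate. Acetonitrile served as negative control/baseline. Single-concentration duplicate screen at 10 uM, then concentration-response follow-up.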

[9] = target: human CYP2D6, CYP2D6 (gene 1565) (UniProt P10635); assay: NVS_ADME_hCYP2D6: NovaScreen (NVS) CYP450-related Enzyme Activity (ADME) Assay for human CYP2D6 (AID 2283107; active = hit-call score of the fitted dose curve at least 0.9, where 1 is the maximum)
Method in brief: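 Fluorescence intensity read 1 h post-dosing; insect-cell-expressed recombinant protein with fluorogenic substrate, no cells. Activity is scored as signal loss relative to acetonitrile baseline, first at a single 10 uM concentration in duplicate, then as concentration series for confirmed actives.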

[10] = target: human CYP2C9, CYP2C9 (gene 1559) (UniProt P11712); assay: NVS_ADME_hCYP2C9: NovaScreen (NVS) CYP450-related Enzyme Activity (ADME) Assay for human CYP2C9 (AID 2283108; active = hit-call score of the fitted dose curve at least 0.9, where 1 is the maximum)
Method in brief: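 Cell-free assay of recombinant human CYP2C9 produced in Sf9 cells, with enzyme activity read by fluorescence intensity 0.75 h after compound addition. Loss of signal versus an acetonitrile negative control indicates inhibition. Primary screen used 10 uM in duplicate; actives were retested in concentration series.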

[11] = target: Cytochrome P450 2C19 (Homo sapiens) (UniProt P33261); assay: NVS_ADME_hCYP2C19: NovaScreen (NVS) CYP450-related Enzyme Activity (ADME) Assay for human CYP2C19 (AID 2283113; active = hit-call score of the fitted dose curve at least 0.9, where 1 is the maximum;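 for AC50: potency for inhibition seen as loss of fluorescent signal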)
Method in brief: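 Recombinant insect-cell-expressed enzyme, fluorescent substrate, 1 h after chemical addition, fluorescence intensity. Baseline = acetonitrile vehicle; activity scored as signal loss. Primary HTS single concentration 10 uM, duplicate; actives retested in concentration series.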

[12] = target: human CYP2A6, CYP2A6 (gene 1548) (UniProt P11509); assay: NVS_ADME_hCYP2A6: NovaScreen (NVS) CYP450-related Enzyme Activity (ADME) Assay for human CYP2A6 (AID 2283099; active = hit-call score of the fitted dose curve at least 0.9, where 1 is the maximum)
Method in brief: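 Insect-cell-expressed human CYP2A6 enzyme activity measured by fluorescence intensity 0.5 hour post-dosing. Compounds screened at 10 uM in duplicate, then hits tested singly in concentration series (max 20 uM); acetonitrile baseline.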

[13] = target: human CYP1A1, CYP1A1 (gene 1543) (UniProt P04798); assay: NVS_ADME_hCYP1A1: NovaScreen (NVS) CYP450-related Enzyme Activity (ADME) Assay for human CYP1A1 (AID 2283100; active = hit-call score of the fitted dose curve at least 0.9, where 1 is the maximum)
Method in brief: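 Read-out: fluorescence intensity from enzymatic turnover of substrate by recombinant CYP1A1, loss of signal indicating inhibition. Incubation 1 h post-dose. Primary single-point 10 uM in duplicate; actives rerun singly with top concentration 20 uM.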

Measured: AC50

human CYP2B6, CYP2B6 (gene 1555), sequence (P20813 whole entry, looked up): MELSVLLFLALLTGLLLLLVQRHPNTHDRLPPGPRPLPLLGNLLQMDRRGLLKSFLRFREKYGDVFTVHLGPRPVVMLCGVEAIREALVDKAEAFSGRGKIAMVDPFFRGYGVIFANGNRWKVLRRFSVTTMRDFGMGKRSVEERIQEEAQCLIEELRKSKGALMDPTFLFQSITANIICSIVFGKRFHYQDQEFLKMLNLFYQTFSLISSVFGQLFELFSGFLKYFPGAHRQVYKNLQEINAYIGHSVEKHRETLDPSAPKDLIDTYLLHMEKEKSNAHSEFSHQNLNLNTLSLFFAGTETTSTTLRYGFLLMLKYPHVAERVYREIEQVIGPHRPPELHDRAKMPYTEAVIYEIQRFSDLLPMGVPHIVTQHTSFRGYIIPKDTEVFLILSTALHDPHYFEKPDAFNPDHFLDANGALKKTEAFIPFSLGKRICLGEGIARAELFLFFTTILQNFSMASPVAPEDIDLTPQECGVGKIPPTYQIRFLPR
human CYP2D6, CYP2D6 (gene 1565), sequence (P10635 whole entry, looked up): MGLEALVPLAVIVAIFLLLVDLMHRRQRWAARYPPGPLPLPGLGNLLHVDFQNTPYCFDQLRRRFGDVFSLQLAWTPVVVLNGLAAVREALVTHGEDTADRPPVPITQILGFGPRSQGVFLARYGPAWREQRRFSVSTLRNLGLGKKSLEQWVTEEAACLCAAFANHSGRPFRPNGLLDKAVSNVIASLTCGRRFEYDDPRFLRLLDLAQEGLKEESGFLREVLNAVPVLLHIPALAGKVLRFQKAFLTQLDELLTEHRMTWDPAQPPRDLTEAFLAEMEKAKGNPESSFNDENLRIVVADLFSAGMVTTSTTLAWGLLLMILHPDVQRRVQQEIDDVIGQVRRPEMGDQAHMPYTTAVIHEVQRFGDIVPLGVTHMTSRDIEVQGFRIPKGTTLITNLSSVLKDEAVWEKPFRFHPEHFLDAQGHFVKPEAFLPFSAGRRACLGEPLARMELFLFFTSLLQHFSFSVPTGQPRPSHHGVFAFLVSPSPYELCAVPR
human CYP2C9, CYP2C9 (gene 1559), sequence (P11712 whole entry, looked up): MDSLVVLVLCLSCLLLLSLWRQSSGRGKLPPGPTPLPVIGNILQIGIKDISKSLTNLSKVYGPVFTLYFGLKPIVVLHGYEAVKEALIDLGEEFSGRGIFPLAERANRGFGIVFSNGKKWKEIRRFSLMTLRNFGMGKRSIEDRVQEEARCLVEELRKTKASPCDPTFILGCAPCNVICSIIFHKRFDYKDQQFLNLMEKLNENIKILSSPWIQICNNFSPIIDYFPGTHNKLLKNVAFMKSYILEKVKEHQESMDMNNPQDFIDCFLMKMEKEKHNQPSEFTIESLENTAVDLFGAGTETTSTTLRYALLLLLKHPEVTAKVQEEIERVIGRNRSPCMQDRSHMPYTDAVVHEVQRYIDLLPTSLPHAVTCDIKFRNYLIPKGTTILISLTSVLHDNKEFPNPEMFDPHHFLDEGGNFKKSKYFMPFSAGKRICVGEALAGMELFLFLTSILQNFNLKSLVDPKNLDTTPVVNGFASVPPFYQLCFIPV
E-selectin (Homo sapiens), sequence (P16581 whole entry, looked up): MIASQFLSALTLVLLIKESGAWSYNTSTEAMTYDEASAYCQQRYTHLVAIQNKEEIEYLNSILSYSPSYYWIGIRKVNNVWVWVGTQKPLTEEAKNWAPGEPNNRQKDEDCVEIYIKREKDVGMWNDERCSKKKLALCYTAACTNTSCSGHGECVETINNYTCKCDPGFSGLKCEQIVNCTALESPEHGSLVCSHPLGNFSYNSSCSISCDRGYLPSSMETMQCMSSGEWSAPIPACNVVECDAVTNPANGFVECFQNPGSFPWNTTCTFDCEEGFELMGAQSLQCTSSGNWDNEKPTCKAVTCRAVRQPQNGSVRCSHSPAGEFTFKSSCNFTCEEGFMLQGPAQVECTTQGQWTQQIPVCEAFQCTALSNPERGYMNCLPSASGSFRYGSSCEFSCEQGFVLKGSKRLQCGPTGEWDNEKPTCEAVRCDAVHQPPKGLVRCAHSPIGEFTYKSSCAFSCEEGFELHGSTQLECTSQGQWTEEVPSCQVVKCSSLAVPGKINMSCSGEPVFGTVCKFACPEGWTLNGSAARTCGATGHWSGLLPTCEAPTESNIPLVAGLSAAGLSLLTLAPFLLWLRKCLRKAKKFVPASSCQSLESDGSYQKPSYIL
human CYP1A2, CYP1A2 (gene 1544), sequence (P05177 whole entry, looked up): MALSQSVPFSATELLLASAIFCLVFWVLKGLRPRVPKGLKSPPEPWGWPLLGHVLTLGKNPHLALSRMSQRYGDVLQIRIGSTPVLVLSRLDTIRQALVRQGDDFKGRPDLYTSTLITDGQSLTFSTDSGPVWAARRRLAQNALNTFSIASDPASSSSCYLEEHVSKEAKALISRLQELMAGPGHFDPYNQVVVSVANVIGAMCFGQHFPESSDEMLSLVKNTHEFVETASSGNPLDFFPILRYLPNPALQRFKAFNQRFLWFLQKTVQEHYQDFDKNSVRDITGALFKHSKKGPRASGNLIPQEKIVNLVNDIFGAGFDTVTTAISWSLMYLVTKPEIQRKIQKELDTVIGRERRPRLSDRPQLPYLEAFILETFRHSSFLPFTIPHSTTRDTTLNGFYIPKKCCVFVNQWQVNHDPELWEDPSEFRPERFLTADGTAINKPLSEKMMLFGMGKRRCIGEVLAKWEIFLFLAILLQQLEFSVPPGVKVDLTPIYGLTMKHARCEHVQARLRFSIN
human CYP1A1, CYP1A1 (gene 1543), sequence (P04798 whole entry, looked up): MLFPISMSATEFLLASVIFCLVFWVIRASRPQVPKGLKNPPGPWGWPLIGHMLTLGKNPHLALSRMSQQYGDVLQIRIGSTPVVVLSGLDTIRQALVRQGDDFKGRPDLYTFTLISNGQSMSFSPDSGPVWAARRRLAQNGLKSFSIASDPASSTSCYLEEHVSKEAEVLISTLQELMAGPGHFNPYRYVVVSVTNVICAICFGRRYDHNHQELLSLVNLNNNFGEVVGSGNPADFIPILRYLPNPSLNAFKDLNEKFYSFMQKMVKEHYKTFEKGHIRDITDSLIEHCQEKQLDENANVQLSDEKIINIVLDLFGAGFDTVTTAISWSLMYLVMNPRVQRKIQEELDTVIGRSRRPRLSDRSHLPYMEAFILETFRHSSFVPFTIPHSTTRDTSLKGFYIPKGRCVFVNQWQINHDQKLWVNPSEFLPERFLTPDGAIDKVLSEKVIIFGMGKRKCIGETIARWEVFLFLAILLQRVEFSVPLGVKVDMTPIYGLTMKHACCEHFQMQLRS
human CYP2A6, CYP2A6 (gene 1548), sequence (P11509 whole entry, looked up): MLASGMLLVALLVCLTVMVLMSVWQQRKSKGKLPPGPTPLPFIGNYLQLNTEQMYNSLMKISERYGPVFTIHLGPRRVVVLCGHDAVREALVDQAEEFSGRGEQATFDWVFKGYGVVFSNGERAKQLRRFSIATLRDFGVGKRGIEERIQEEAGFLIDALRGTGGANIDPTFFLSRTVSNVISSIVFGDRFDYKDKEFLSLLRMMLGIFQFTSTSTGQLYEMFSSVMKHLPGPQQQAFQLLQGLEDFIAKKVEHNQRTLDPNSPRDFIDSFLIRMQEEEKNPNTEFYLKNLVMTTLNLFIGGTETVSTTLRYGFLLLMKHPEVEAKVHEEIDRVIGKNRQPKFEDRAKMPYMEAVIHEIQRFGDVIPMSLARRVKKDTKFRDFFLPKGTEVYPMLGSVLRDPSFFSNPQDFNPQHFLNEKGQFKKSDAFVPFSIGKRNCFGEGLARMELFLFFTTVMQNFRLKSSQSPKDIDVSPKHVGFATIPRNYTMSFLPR

CCCCCCCCCCCCO
active: [1] 31.7 µM | [2] 36.3 µM | [3] 35.1 µM | [4] 19.8 µM | [5] 30.1 µM | [6] 31.3 µM

CCCCOC(=O)c1ccc(O)cc1
active: [7] 4.55 µM | [8] 2.4 µM | [9] 4.89 µM | [10] 7.15 µM | [11] 7.75 µM
not listed: [12] | [13]
inactive: all other assays above

CCCCCCCCOC(=O)c1cc(O)c(O)c(O)c1
active: [1] 16 µM | [2] 30.4 µM | [3] 27.7 µM | [4] 11.5 µM | [5] 5.52 µM | [6] 24.8 µM | [7] 10.1 µM | [8] 4.26 µM | [9] 10.1 µM | [10] 7.75 µM | [11] 5.4 µM

Cc1cc(F)ccc1-c1cc(N2CC[C@@H](O)[C@H]2CO)ncc1N(C)C(=O)C(C)(C)c1cc(C(F)(F)F)cc(C(F)(F)F)c1
active: [1] 10.2 µM | [2] 13.1 µM | [3] 7.85 µM | [4] 7.96 µM | [5] 5.7 µM | [6] 10.8 µM

CCN(Cc1cccc(S(=O)(=O)O)c1)c1ccc(C(=C2C=CC(=[N+](CC)Cc3cccc(S(=O)(=O)O)c3)C=C2)c2ccccc2S(=O)(=O)[O-])cc1
active: [3] 10 µM | [5] 9.61 µM | [10] 4.22 µM
inactive: [1] | [2] | [4] | [6]

CC(=O)N1CCN(c2ccc(OC[C@H]3CO[C@](Cn4ccnc4)(c4ccc(Cl)cc4Cl)O3)cc2)CC1
active: [1] 32.4 µM | [2] 37.7 µM | [3] 33 µM | [4] 26.5 µM | [5] 22.8 µM | [6] 24.7 µM

NCc1cccc(C2CCN(C(=O)c3ccc(C#Cc4ccccc4F)o3)CC2)c1
active: [1] 23.8 µM | [2] 35.1 µM | [3] 11.9 µM | [4] 15.8 µM | [5] 7.97 µM | [6] 15.2 µM | [12] 17.9 µM | [13] 7.2 µM | [7] 5.71 µM | [8] 6.43 µM | [9] 6.76 µM | [10] 0.112 µM | [11] 0.23 µM

Cc1cccc2ccccc12
inactive: [1] | [2] | [3] | [4] | [5] | [6] | [11]

O=C(O)c1ccccc1C(=O)OCc1ccccc1
inactive: [1] | [2] | [3] | [4] | [5] | [6]

Oc1ccc2ccccc2c1
active: [1] 10.8 µM
inactive: [2] | [3] | [4] | [5] | [6]

c1ccc2ccccc2c1
inactive: [1] | [2] | [3] | [4] | [5] | [6]

CN(C)C(=O)C1(N2CCCCC2)CCN(CC[C@@]2(c3ccc(Cl)c(Cl)c3)CN(C(=O)c3ccccc3)CCO2)CC1
active: [1] 28.3 µM | [2] 31.7 µM | [3] 15.4 µM | [4] 12 µM | [5] 5.91 µM | [6] 14 µM | [9] 4.97 µM | [10] 1.17 µM | [11] 0.393 µM

CC1(C)NC(=O)N(c2ccc([N+](=O)[O-])c(C(F)(F)F)c2)C1=O
inactive: [1] | [2] | [3] | [4] | [5] | [6]
active: [7] 7.49 µM | [8] 5.28 µM | [11] 2.81 µM

CCN(CC)C(=O)c1cc(S(=O)(=O)Cc2ccccc2)c(N2CCC(c3ccccc3)CC2)cc1N(CC)CCN(C)C
active: [1] 11.4 µM | [2] 15.2 µM | [3] 6.84 µM | [4] 5.2 µM | [5] 5.1 µM | [6] 12.7 µM | [9] 5.11 µM | [10] 12.5 µM | [11] 3.48 µM

CCOC(=O)O[C@H](C)OC(=O)c1ccc2c(c1)cc(C(=O)NC1CCN(C(C)C)CC1)n2Cc1cc(-c2ccc(Cl)s2)on1
inactive: [12]
active: [1] 8.76 µM | [2] 8.05 µM | [3] 2.82 µM | [4] 6.18 µM | [5] 2.37 µM | [6] 6.18 µM | [8] 13.7 µM | [10] 15.4 µM | [11] 5.54 µM

CN(C[C@@H](CC[N+]12CCC(C3CCCCC3)(CC1)CC2)c1ccc(Cl)c(Cl)c1)C(=O)c1cc(C(F)(F)F)cc(C(F)(F)F)c1
active: [1] 13.3 µM | [2] 27.8 µM | [3] 9.71 µM | [4] 13.9 µM | [5] 5.2 µM | [6] 26.9 µM | [13] 14.8 µM | [10] 7.68 µM
